Measurements as given in the supplement of paper PMC13172266.
Counter-ions that a name gives are not always drawn.

What was measured:
Experiment in all cases: cell proliferation relative to vehicle (% of vehicle); higher = less growth inhibition
Settings in all cases: 72 h
[1] = test system: U2932 TK216-resistant clone 2
How it was run: (§1)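 Parental U2932 cells (ABC-DLBCL) and two clones made resistant to an ETS-targeting agent by almost a year of repeated exposure were treated for 72 h with 348 targeted inhibitors at 500 nM or 50 nM. MTT was then applied for 4 h, the reaction was stopped with 25% SDS, and absorbance was measured on a Cytation 3. Values express proliferation as percent of proliferating cells compared with DMSO vehicle.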

[2] = test system: U2932 TK216-resistant clone 3
How it was run: as §1

U2932 parental = test system: U2932 parental
How it was run: as §1

Row | SMILES | cell proliferation ([1]; 50 nM) | cell proliferation ([1]; 500 nM) | cell proliferation ([2]; 50 nM) | cell proliferation ([2]; 500 nM) | cell proliferation (U2932 parental; 50 nM) | cell proliferation (U2932 parental; 500 nM)
1 | CC(C=CC(=O)NO)=CC(C)C(=O)c1ccc(N(C)C)cc1 (configuration not stated) [Trichostatin A (TSA)] | 68.3 | 8.5 | 74.5 | 4.96 | 67.2 | 2.14
2 | O=C1NC(=O)C(c2ccccc2[N+](=O)[O-])=C1Nc1ccc(O)c(Cl)c1 | 111 | 113 | 110 | 105 | 108 | 101
3 | C[C@@H]1CCN(C(=O)CC#N)C[C@@H]1N(C)c1ncnc2[nH]ccc12 | 102 | 104 | 113 | 98.5 | 109 | 107
4 | COc1cc(Nc2ncc(F)c(Nc3ccc4c(n3)N(COP(=O)(O)O)C(=O)C(C)(C)O4)n2)cc(OC)c1OC [Fostamatinib (R788)] | 96.7 | 92.8 | 97.2 | 95 | 96.7 | 93.6
5 | O=C(NOC[C@H](O)CO)c1ccc(F)c(F)c1Nc1ccc(I)cc1F | 101 | 101 | 96.6 | 96 | 92.3 | 91.5
6 | O=NN(CCCl)C(=O)NC1CCCCC1 [Lomustine] | 112 | 103 | 111 | 105 | 101 | 114
7 | CN(C)c1nc(N(C)C)nc(N(C)C)n1 [Altretamine] | 105 | 102 | 106 | 96.6 | 97.7 | 104
8 | CCO[C@@H]1OC(=O)C[C@@H]1NC(=O)[C@@H]1CCCN1C(=O)[C@@H](NC(=O)c1ccc(N)c(Cl)c1)C(C)(C)C | 105 | 105 | 101 | 102 | 95.4 | 98.2
9 | Cc1ccc(F)c(NC(=O)Nc2ccc(-c3cccc4[nH]nc(N)c34)cc2)c1 [Linifanib (ABT-869)] | 99.8 | 93.1 | 99 | 95.7 | 90.6 | 107
10 | Cc1ccc(Nc2nccc(N(C)c3ccc4c(C)n(C)nc4c3)n2)cc1S(N)(=O)=O [Pazopanib HCl] | 110 | 102 | 101 | 99.6 | 95.2 | 105
11 | CN(Cc1cnc2nc(N)nc(N)c2n1)c1ccc(C(=O)N[C@@H](CCC(=O)O)C(=O)O)cc1 [Methotrexate] | 102 | 37.1 | 102 | 67.8 | 99.4 | 29.9
12 | C[C@]12CCC(=O)C=C1CC[C@@H]1[C@@H]2[C@@H](O)C[C@@]2(C)[C@H]1CC[C@]2(O)C(=O)CO [Hydrocortisone] | 95.7 | 81.2 | 97.8 | 85.1 | 96.1 | 87.3
13 | COc1cc(Nc2ncc(F)c(Nc3ccc4c(n3)NC(=O)C(C)(C)O4)n2)cc(OC)c1OC | 108 | 97.1 | 103 | 103 | 87.9 | 82.1
14 | O=c1cc(N2CCOCC2)oc2c(-c3ccccc3)cccc12 | 110 | 102 | 100 | 97.3 | 105 | 105
15 | CCN(CC)CCCC(C)Nc1ccnc2cc(Cl)ccc12 (configuration not stated) [Chloroquine Phosphate] | 98.7 | 104 | 116 | 111 | 94.1 | 99.2
16 | COc1ccc(S(=O)(=O)N(CCO)c2ccccc2CN(C)C/C=C/c2ccc(Cl)cc2)cc1 [KN-93 Phosphate] | 103 | 90.8 | 105 | 90.1 | 102 | 89.6
17 | CN1CCN(Cc2ccc(-c3cnc4[nH]cc(-c5ccc6[nH]ccc6c5)c4c3)cc2)CC1 | 96.6 | 91.2 | 97.2 | 85.4 | 92.5 | 101
18 | Cc1cc(Nc2cc(N3CCN(C)CC3)nc(/C=C/c3ccccc3)n2)n[nH]1 [ENMD-2076 L-(+)-Tartaric acid] | 101 | 61.9 | 105 | 57.2 | 99 | 47.6
19 | O=C(/C=C/c1cccc(S(=O)(=O)Nc2ccccc2)c1)NO [Belinostat (PXD101)] | 104 | 48.6 | 98.1 | 67.6 | 90.1 | 41.8
20 | Cc1cc(Nc2cc(N3CCN(C)CC3)nc(/C=C/c3ccccc3)n2)n[nH]1 | 82 | 66.1 | 97.6 | 48.9 | 93 | 46
21 | CS(=O)(=O)c1cccc(CNc2nc(Nc3ccc4c(c3)CCC(=O)N4)ncc2C(F)(F)F)c1 | 110 | 101 | 103 | 98.3 | 90.5 | 82.6
22 | C[C@@H](O[C@H]1OCCN(Cc2n[nH]c(=O)[nH]2)[C@H]1c1ccc(F)cc1)c1cc(C(F)(F)F)cc(C(F)(F)F)c1 [Aprepitant] | 109 | 106 | 101 | 97.4 | 108 | 98.5
23 | O=C(O)C(=O)O.[NH-][C@@H]1CCCC[C@H]1[NH-].[Pt+2] [Oxaliplatin] | 104 | 99 | 105 | 96.6 | 96.8 | 93.2
24 | Cc1nc(Nc2ncc(C(=O)Nc3c(C)cccc3Cl)s2)cc(N2CCN(CCO)CC2)n1 [Dasatinib] | 74.2 | 63.7 | 66.1 | 52.4 | 75 | 60.9

Row | SMILES | cell proliferation ([1]; 50 nM) | cell proliferation ([1]; 500 nM) | cell proliferation ([2]; 50 nM) | cell proliferation ([2]; 500 nM) | cell proliferation (U2932 parental; 50 nM) | cell proliferation (U2932 parental; 500 nM)
25 | CCC[C@H](NC(=O)/C(C#N)=C/c1cccc(Br)n1)c1ccccc1 [Degrasyn (WP1130)] | 105 | 102 | 106 | 94.8 | 92.5 | 86.4
26 | Cc1cn(-c2cc(NC(=O)c3ccc(C)c(Nc4nccc(-c5cccnc5)n4)c3)cc(C(F)(F)F)c2)cn1 [Nilotinib (AMN-107)] | 106 | 110 | 102 | 106 | 103 | 103
27 | CC[C@H](NC(=O)[C@H](C)NC)C(=O)N1C[C@@H](O)C[C@H]1Cc1c(-c2[nH]c3cc(F)ccc3c2C[C@@H]2C[C@H](O)CN2C(=O)[C@H](CC)NC(=O)[C@H](C)NC)[nH]c2cc(F)ccc12 [Birinapant] | 102 | 100 | 99.4 | 90.9 | 103 | 101
28 | Cc1cn([C@H]2O[C@@H](CO)[C@H](O)[C@H]2F)c(=O)[nH]c1=O [Clevudine] | 100 | 103 | 96.2 | 103 | 98.8 | 96.8
29 | Cn1cc(CNCC2CCN(c3ncc(C(=O)NO)cn3)CC2)c2ccccc21 | 8.61 | 5.78 | 11.4 | 10.2 | 4.68 | 0.113
30 | CN1CCN(CCOc2cc(OC3CCOCC3)c3c(Nc4c(Cl)ccc5c4OCO5)ncnc3c2)CC1 [Saracatinib (AZD0530)] | 103 | 97.1 | 99.6 | 101 | 94.1 | 98.9
31 | CC(C)(C)c1nc(-c2cccc(NS(=O)(=O)c3c(F)cccc3F)c2F)c(-c2ccnc(N)n2)s1 | 111 | 101 | 106 | 110 | 101 | 93
32 | NC1(c2ccc(-c3nc4ccn5c(=O)[nH]nc5c4cc3-c3ccccc3)cc2)CCC1 | 101 | 70.1 | 97.5 | 74.9 | 96.8 | 68.4
33 | COCCOc1ccc2c(c1)ncn2-c1ccc2cccc(N3CCC(N)CC3)c2n1 | 107 | 106 | 103 | 94 | 99.8 | 90.4
34 | C[C@]12C=CC(=O)C=C1CC[C@@H]1[C@@H]2C(=O)C[C@@]2(C)[C@H]1CC[C@]2(O)C(=O)CO [Prednisone] | 95.3 | 94.8 | 105 | 102 | 97.3 | 100
35 | CC(C)n1c(/C=C/C(O)CC(O)CC(=O)O)c(-c2ccc(F)cc2)c2ccccc21 (configuration not stated) [Fluvastatin Sodium] | 97.4 | 89.5 | 92.2 | 102 | 81.9 | 83.5
36 | COc1cc(Nc2c(C#N)cnc3cc(OCCCN4CCN(C)CC4)c(OC)cc23)c(Cl)cc1Cl [Bosutinib (SKI-606)] | 106 | 73.1 | 103 | 63.3 | 98.5 | 83.4
37 | Cc1cc(N2CCOCC2)cc2[nH]c(-c3c(NC[C@@H](O)c4cccc(Cl)c4)cc[nH]c3=O)nc12 | 110 | 96 | 100 | 92.8 | 102 | 100
38 | CN1C(=O)C(Cc2c[nH]c3ccccc23)NC1=S (configuration not stated) [Necrostatin-1] | 103 | 93.1 | 95.6 | 102 | 95 | 94.8
39 | CCCS(=O)(=O)Nc1ccc(F)c(C(=O)c2c[nH]c3ncc(Cl)cc23)c1F | 99.4 | 97.3 | 106 | 106 | 95.1 | 95.6
40 | CCc1ccc(/C=C2/SC(=S)NC2=O)cc1 | 105 | 103 | 102 | 99.4 | 94.2 | 104
41 | C[C@@H](Oc1cc(-n2cnc3ccc(CN4CCN(C)CC4)cc32)sc1C(N)=O)c1ccccc1C(F)(F)F | 8.44 | 10 | 5.99 | 14.8 | 8 | 10.6
42 | CC/C(=C(\c1ccccc1)c1ccc(OCCN(C)C)cc1)c1ccccc1 [Tamoxifen Citrate] | 98.9 | 89.7 | 89 | 86.3 | 82.1 | 79.1
43 | C=C1/C(=C\C=C2/CCC[C@]3(C)[C@@H]([C@H](C)/C=C/[C@H](C)C(C)C)CC[C@@H]23)C[C@@H](O)C[C@@H]1O [Doxercalciferol] | 104 | 92.2 | 101 | 103 | 105 | 98.5
44 | Cn1c(Nc2ccc(C(F)(F)F)cc2)nc2cc(Oc3ccnc(-c4ncc(C(F)(F)F)[nH]4)c3)ccc21 | 96.1 | 80.7 | 98.8 | 96.7 | 95.6 | 88
45 | CC(C)c1cc(-c2n[nH]c(=O)n2-c2ccc3c(ccn3C)c2)c(O)cc1O [Ganetespib (STA-9090)] | 6.02 | 4.07 | 23.7 | 19.8 | 4.55 | 5.59
46 | O=C(Cc1ccc(-c2ccc(OCCN3CCOCC3)cc2)cn1)NCc1ccccc1 | 14.1 | 8.36 | 20.3 | 8.01 | 13.9 | 9.55
47 | CC(C)N(CCCNC(=O)Nc1ccc(C(C)(C)C)cc1)C[C@H]1O[C@@H](n2cc(Br)c3c(N)ncnc32)[C@H](O)[C@@H]1O | 108 | 100 | 105 | 96.1 | 96.7 | 100
